Screening data from PubChem BioAssay.
This is a sample that favours compounds with a hit; in the whole collection about 2.4% have one here.
Cruzain Triton: qHTS Assay for Promiscuous and Specific Inhibitors of Cruzain (with detergent); Cruzipain (Trypanosoma cruzi), P25779; purified cruzain, Z-FR-AMC fluorescence, 0.01% Triton; Potency, µM, most hits filed as inhibitors; 200,000 compounds, 0.43% hits; AID 1478, 2009; also: nearly all actives have a fitted effect of over 40% in size
Target sequence (P25779 123-467 limits assumed): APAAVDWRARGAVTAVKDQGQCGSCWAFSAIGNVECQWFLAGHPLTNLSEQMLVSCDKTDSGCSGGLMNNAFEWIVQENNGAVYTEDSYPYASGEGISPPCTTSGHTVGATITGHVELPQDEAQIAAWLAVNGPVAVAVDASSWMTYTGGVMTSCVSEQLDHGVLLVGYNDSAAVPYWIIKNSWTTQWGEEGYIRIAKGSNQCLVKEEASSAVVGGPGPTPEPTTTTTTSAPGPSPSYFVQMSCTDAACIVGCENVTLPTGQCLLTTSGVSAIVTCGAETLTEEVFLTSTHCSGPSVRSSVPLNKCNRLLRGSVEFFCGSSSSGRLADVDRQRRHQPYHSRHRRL
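Steps: dispense cruzain (1.5 nM final) in acetate buffer pH 5.5 with DTT and 0.01% Triton X-100; pin-transfer compounds; incubate 15 min RT; add Z-FR-AMC (2 uM final); read fluorescence every 30 s, using the 60 s intensity change.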
Cruzain inh noDet: qHTS Assay for Promiscuous and Specific Inhibitors of Cruzain (without detergent) | Cruzipain (Trypanosoma cruzi), P25779 | purified cruzain, Z-FR-AMC fluorescence, no detergent | Potency, µM, most hits filed as inhibitors | 200,000 compounds, 2.3% hits | AID 1476, 2009; also: nearly all actives have a fitted effect of over 40% in size
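Detergent-free condition (0.00005% Triton X-100) in acetate buffer pH 5.5 with DTT. 1.5 nM enzyme and compound were pre-mixed 15 min, then 2 uM Z-FR-AMC substrate added; reaction progress from fluorescence change between first and third reads (60 s).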
Hits are given with their value; n = inactive; u = inconclusive; ! = a repeat was not active. Calls follow the shape of the dose curve; as a rule, active = well fitted curve in the direction sought with a large enough effect; inconclusive = small, poorly fitted or top-dose-only effect, or another doubt; inactive = no such curve, though single readings can be large; an effect the other way counts as inactive or inconclusive.

SMILES | Cruzain Triton | Cruzain inh noDet
CCCC=O | n | n
O=C(N/N=C/c1c(O)n(CCC2=CCCCC2)c(=O)[nH]c1=O)c1ccccc1 | n | 25µM
Cc1ccc(-c2nnc(Nc3ccc(Cl)c(Cl)c3)c3ccccc23)cc1S(=O)(=O)NCCO | n | n
Cc1ccc(C)c(NS(=O)(=O)c2ccc3c(c2)Cc2cc(S(=O)(=O)Nc4cc(C)ccc4C)ccc2-3)c1 | n | 7.9µM
O=[N+]([O-])c1ccc(N2CCCC2)cc1N/N=C1\CN2CCC1CC2 | u | 25µM
CCOC(=O)c1c(NC(=O)C2=C(C)NC(=S)NC2c2ccc(F)cc2)sc(C)c1C (configuration not stated) | n | 16µM
CCCc1nnc2n1N=C(c1ccc(OC)c(OC)c1)CS2 | n | n
CCOC(=O)c1c(NC(=O)C2=C(C)NC(=S)NC2c2ccc(C)cc2)sc(C)c1C (configuration not stated) | n | 20µM
CCn1c(O)c(/C=C2\C=Nc3ccccc32)sc1=Nc1ccccc1 | n | n
Cc1ccc(C(=O)CN2CCC(NC(=O)C3CCCCC3)CC2)cc1 | 25µM | u
CC[C@@H]1C(c2cccc(Cl)c2)=NN(c2ccc(Br)cc2)[C@H]1C(=O)N1CCOC1=O | n | u
N/C(=N\c1nc(CSc2ccc(Cl)cc2)cc(=O)[nH]1)Nc1cccc2ccccc12 | n | 10µM
Cc1cccc(-c2nnc(SCCC(=O)O)o2)c1 | n | n
O=C1OCCN1C(=O)[C@H]1[C@H](c2ccccc2)C(c2ccc(F)cc2)=NN1c1ccc(Br)cc1 | n | 20µM
O=C(Nc1ccc(Cl)c(Cl)c1)c1cc(S(=O)(=O)N2CCN(c3cccc(Cl)c3)CC2)ccc1F | n | 3.2µM
Cc1ccc(-c2ccc(C(=O)Nc3ccccc3)o2)c2ccccc12 | n | u
O=C(Nc1c(C(=O)c2ccccc2)oc2ccccc12)c1cc(-c2ccccc2O)n[nH]1 | n | 13µM
CCOc1ccc(NC(=O)c2c(Nc3ccc(OC)cc3OC)sc(C(=O)c3ccc(Cl)cc3)c2N)cc1 | n | u
O=C(Nc1cccc(Cl)c1)c1c(NC(=O)C(F)(F)F)sc2c1CCCC2 | 25.1µM | u
CC1=C(C(=O)Nc2ccc(C)cc2C)C(c2cccs2)n2nc(SCc3ccc(Cl)cc3)nc2N1 (configuration not stated) | n | n
Cc1ccc(C)c(NC(=O)Cn2c(=O)oc3cc(S(=O)(=O)NCc4ccccc4)ccc32)c1 | n | u
Cc1cccc(NC(=O)C(Cc2ccccc2)NS(=O)(=O)c2ccc3c(c2)c(=O)n(C)c(=O)n3C)c1 (configuration not stated) | n | n
CCOC(=O)C1=C(c2ccccc2)N=c2s/c(=C\c3ccc(O)cc3)c(=O)n2C1c1cccs1 (configuration not stated) | n | 12.6µM
CCc1ccc(NC(=O)CC2C(=O)N(c3ccc(F)cc3)C(=O)N2Cc2ccc(F)cc2)cc1 (configuration not stated) | n | n
CCc1cc(C(=O)N=Nc2c(O)[nH]c3ccc([N+](=O)[O-])cc23)c2ccccc2n1 | n | n
SMILES | Cruzain Triton | Cruzain inh noDet
CCOC(=S)NC(=O)c1sc2ccccc2c1Cl | n | n
COc1ccc(C(=O)Oc2cc(/C=N/NC(N)=S)ccc2OC)cc1 | n | u
COc1ccc(CNC(=S)N/N=C/c2ccc(OC)c(OC)c2)cc1 | n | n
CC(C)CCC[C@@H](C)[C@H]1CC[C@H]2[C@@H]3CC=C4C[C@@H](O)CC[C@]4(C)[C@H]3CC[C@]12C | n | n
NS(=O)(=O)c1ccc(CCNC(=O)C2COc3ccccc3C2)cc1 (configuration not stated) | n | n
Cc1sc2c(c1C)c(=O)n(-c1ccc(Cl)cc1)c(=O)n2CC(=O)c1ccccc1 | n | n
CCCCN(C)c1nc2c(S(=O)(=O)c3ccc(CC)cc3)nnn2c2ccc(Cl)cc12 | n | n
Cc1ccccc1C(=O)Nc1nc(-c2nnn(-c3ccc(C(C)C)cc3)c2C)ns1 | n | n
Cc1cccc(NC(=O)c2sc3nc4n(c(=O)c3c2C)N=C(c2ccc(F)cc2)CS4)c1C | n | n
CC(=O)N1CCc2cc(S(=O)(=O)NC(CC(C)C)C(=O)NCCc3cccc(C)c3)ccc21 (configuration not stated) | n | n
COc1ccc(N/C(N)=N/c2nc(CSc3ccc(Cl)cc3)cc(=O)[nH]2)cc1 | n | n
Cc1cc(=O)oc2cc(OCC(=O)NCc3ccccn3)ccc12 | n | n
c1c2c(cc3sc(N4CCOCC4)nc13)OCO2 | n | n
COc1ccc2c(c1)C(=O)[C@H](OC(=O)NCCOc1ccccc1)[C@@H](c1ccc(OC)c(Br)c1)O2 | n | n
CC[C@@H](CS(=O)(=O)O)[N+](=O)[O-] | n | n
COc1ccc2[nH]cc(CCNc3ncnc4ccc(-c5cccnc5)cc34)c2c1 | n | n
Cc1ccc2cccc(NC(=O)C(C)Oc3ccc(Cl)cc3Cl)c2n1 (configuration not stated) | n | n
Cc1c(/C=C(\C#N)C(=O)Nc2cccc(Cl)c2)c2ccccc2n1Cc1ccccc1Cl | n | 1.6µM
CCOc1ccccc1CNC(=O)c1cnc2sc(N3CCCC3)nn2c1=O | n | n
CCOc1ccc(S(=O)(=O)Nc2ccc3c(c2)CCCN3S(=O)(=O)c2ccc(C)cc2)cc1 | n | u
COc1ccc(C2=CC(c3ccccc3Cl)n3nc(-c4ccc(C)cc4)nc3N2)cc1 (configuration not stated) | n | 3.2µM
CCOC(=O)c1noc2ncn(CC(=O)Nc3cccc(C(F)(F)F)c3)c(=O)c12 | n | n
CN(C)c1ccc(-c2nccc(Nc3ccc(F)cc3)n2)cc1 | n | n
COC(=O)C(Sc1nc(C)cc(C)c1C#N)c1ccccc1 (configuration not stated) | n | n
COc1ccc(OCCCn2cc(/C=C3/C(=N)N4C=C(C)SC4=NC3=O)c3ccccc32)cc1 | n | 25.1µM
SMILES | Cruzain Triton | Cruzain inh noDet
CNC(=O)[C@H](C)[C@H]1C[C@]1(C)[C@H](NC(=O)OCc1ccccc1)c1ccccc1 | n | n
C=C1CCC[C@]2(C)C[C@H]3OC(=O)[C@H](CNCCc4ccccc4OC)C3CC12 (some centres not stated) | n | n
Cc1ccc2oc(-c3cccc(NC(=O)/C=C/c4cccc([N+](=O)[O-])c4)c3C)nc2c1 | n | 16µM
COc1ccc(/C=N/Nc2nnc(-c3ccccc3)c(=O)[nH]2)cc1 | n | n
Cc1ccccc1NC(=O)Cn1cnc2c1c(=O)n(C)c(=O)n2C | n | n
CC(NC(=O)CSc1nc2c(c(C(F)(F)F)n1)CCc1ccccc1-2)c1ccccc1 (configuration not stated) | n | n
CSc1nsc(/C=C/Nc2cccc(Cl)c2)c1C#N | n | 20µM
Cc1sc(/C=C2\C(=O)ON=C2c2ccccc2)cc1Br | u | 25µM
Cc1ccc(C(=O)CC(=O)COc2ccc(Cl)cc2C)cc1 | n | n
CC(=O)N/N=C/c1cc(C)n(-c2ccc(Br)cc2)c1C | n | n
COc1ccc(/C=C/C(=O)Nc2ccc(-c3nnc4n3CCCCC4)cc2)c(OC)c1 | 14µM | n
Cc1ccccc1NC(=O)c1cc2c(-c3ccccc3)nn(-c3ccccc3)c2s1 | n | u
CCCSc1nnc(NC(=O)Cc2coc3cc(C)ccc23)s1 | n | u
Cc1cccc(C(=O)N2CCc3cc(CNC(=O)c4cc5ccccc5[nH]4)ccc32)c1 | n | 32µM
CNC(=S)N/N=C/c1ccc(OCC(=O)Nc2c(C)cc(C)cc2C)c(OC)c1 | n | n
O=C(/C=C/c1ccco1)NC(=S)Nc1nc(-c2ccc3ccccc3c2)cs1 | n | 4µM
CCc1ccc(NCc2cc3cc4c(cc3n(CC(=O)Nc3ccc(OC)cc3)c2=O)OCO4)cc1 | n | n
O=C(N/N=C/c1ccccc1[N+](=O)[O-])c1ccc(COc2ccccc2-c2ccccc2)cc1 | n | 13µM
CCCCC/C=C\C/C=C\C/C=C\CCCCCCC(=O)NC(C)C(=O)O (configuration not stated) | n | n
COc1ccc(C2=C(C)C(=O)N(Cc3ccc(C(=O)NC(C)c4ccccc4)cc3)S2(=O)=O)cc1 (configuration not stated) | n | 16µM
